Bioassay records: PubChem BioAssay, several laboratories
RecA splice inh = inhibitors of M. tuberculosis RecA intein splicing; actives 0.75% (n = 290,000); cell-free RecA intein splicing, fluorescence; inhibition, % (no concentration beside the values); AID 2221; in the data active = inhibition above about 30%;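 also: 0% = vehicle wells and 100% = reference inhibitor control wells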
Target sequence (P9WHJ3 whole entry, looked up, canonical isoform): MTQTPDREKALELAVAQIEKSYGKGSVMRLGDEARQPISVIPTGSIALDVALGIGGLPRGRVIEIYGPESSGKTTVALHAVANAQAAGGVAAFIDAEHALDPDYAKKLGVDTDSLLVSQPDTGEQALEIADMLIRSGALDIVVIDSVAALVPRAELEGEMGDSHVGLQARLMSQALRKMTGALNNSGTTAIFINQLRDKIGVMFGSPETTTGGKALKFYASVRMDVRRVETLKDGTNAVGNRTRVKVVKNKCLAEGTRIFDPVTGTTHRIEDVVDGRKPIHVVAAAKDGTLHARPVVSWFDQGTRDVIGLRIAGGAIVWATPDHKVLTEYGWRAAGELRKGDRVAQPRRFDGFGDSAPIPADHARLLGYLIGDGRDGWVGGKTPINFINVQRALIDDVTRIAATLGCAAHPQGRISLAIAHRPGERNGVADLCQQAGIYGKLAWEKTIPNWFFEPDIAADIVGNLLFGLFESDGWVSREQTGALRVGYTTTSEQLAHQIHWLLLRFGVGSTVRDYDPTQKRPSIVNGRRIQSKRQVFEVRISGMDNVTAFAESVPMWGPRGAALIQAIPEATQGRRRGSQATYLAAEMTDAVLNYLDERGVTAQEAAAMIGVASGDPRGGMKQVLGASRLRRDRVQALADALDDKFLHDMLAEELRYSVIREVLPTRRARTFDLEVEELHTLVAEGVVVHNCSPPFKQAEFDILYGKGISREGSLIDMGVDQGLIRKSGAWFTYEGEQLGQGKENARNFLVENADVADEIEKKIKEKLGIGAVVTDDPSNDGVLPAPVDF
FBA Mtb inh = inhibits M. tuberculosis FBA enzyme; purified M. tuberculosis FBA, fluorescence read-out; inhibition, % at 1 µM; actives 2.3% (n = 360,000); AID 588726; in the data active = inhibition above about 27%;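 also: 0% = vehicle and 100% = reference inhibitor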
GDH-TPI inh = GDH-TPI coupled enzyme inhibition counter-screen. inhibition, % at 4.8 µM. actives 1.2% (n = 360,000). GDH-TPI coupled enzyme counterscreen, NADH absorbance; in the data active = inhibition above about 30%;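 also: 0% = DMSO wells and 100% = wells lacking the enzyme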
Rv3671c protease = inhibitors of M. tuberculosis serine protease Rv3671c; inhibition, % at 5.96 µM; P9WHR9; AID 2606; actives 0.048% (n = 320,000); in the data active = inhibition above about 38%;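 also: extracellular domain of Rv3671c used as enzyme; 0% = enzyme with DMSO and 100% = no enzyme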
UGM FP inh = blocks M. tuberculosis UGM enzyme | P9WIQ1 | purified UGM, fluorescence polarization probe displacement | inhibition, % at 10 µM | actives 0.06% (n = 320,000); in the data active = inhibition above about 10%, passing the limit was not always enough
Mtb bLac sens = beta-lactam sensitization of Mtb H37Rv; actives 0.27% (n = 330,000); inhibition, % at 25 µM; M. tuberculosis H37Rv growth with meropenem, percent inhibition; call rule not given here;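 also: growth measured after seven days incubation then overnight dye step; 0% = bacteria only wells and 100% = bacteria with antibiotic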
Active calls of the source: *. The list is not random: actives were taken first. Their share in the collection is about 4%.

`CCOC(=O)c1cc2c(ccc3ccccc32)oc1=O` gave RecA splice inh inactive, FBA Mtb inh active, GDH-TPI inh 7, Rv3671c protease -7, UGM FP inh 1 and Mtb bLac sens 59.
For CNc1oc(-c2cccs2)nc1C#N the results were RecA splice inh -2, FBA Mtb inh active, GDH-TPI inh 23, Rv3671c protease 0, UGM FP inh -3 and Mtb bLac sens -14.
`CC1(C(=O)NS(=O)(=O)C2CC2)CCCN(C(=O)c2ccc(C(F)(F)F)cc2)C1` (stereo not given) gave FBA Mtb inh 6 and GDH-TPI inh 4.
For CN(C)C(=O)c1ccc(NC(=O)c2cccc(-n3cnnn3)c2)cc1 the results were FBA Mtb inh 0 and GDH-TPI inh 12.
For Cc1ccc(/C=N/NC(=O)c2c[nH]c3ccccc23)o1 the results were RecA splice inh 0, FBA Mtb inh -6, GDH-TPI inh 59*, Rv3671c protease 6, UGM FP inh 0 and Mtb bLac sens 5.
For COc1ccc(CCNCC(O)COc2ccc(OC)cc2C(C)(C)C)cc1 (stereo not given) the results were RecA splice inh 5, FBA Mtb inh 8, GDH-TPI inh 4, Rv3671c protease 1, UGM FP inh -2 and Mtb bLac sens 74.
Screening Cc1c(C)c2ccc(OCC(=O)Nc3nccs3)cc2oc1=O returned RecA splice inh 1, FBA Mtb inh 65*, GDH-TPI inh 17, Rv3671c protease -6, UGM FP inh -1 and Mtb bLac sens 0.
`CC1(C(=O)Nc2ccc(Cl)c(C(F)(F)F)c2)Cc2c(-c3ccc4c(c3)OCO4)ccnc2O1` (stereo not given) gave FBA Mtb inh 4 and GDH-TPI inh -1.
For CCN(CC)C(=O)c1sc(NC(=O)c2ccc3c(c2)OCO3)c(C#N)c1C the results were RecA splice inh 1, FBA Mtb inh 0, GDH-TPI inh 12, Rv3671c protease -3, UGM FP inh -1 and Mtb bLac sens -2.
Screening COc1ccccc1N1CCN(C(=O)/C=C/c2ccc3c(c2)OCO3)CC1 returned RecA splice inh 2, FBA Mtb inh 1, GDH-TPI inh 43*, Rv3671c protease -6, UGM FP inh -2 and Mtb bLac sens 16.
For COc1ccc(/C=N\NC(=O)c2ccc(F)cc2)cc1COc1ccccc1C(N)=O the results were RecA splice inh 1, FBA Mtb inh 2, GDH-TPI inh 11, Rv3671c protease -19, UGM FP inh 5 and Mtb bLac sens -14.
Screening Cc1ccc(S(=O)(=O)N[C@H](C(=O)Oc2ccc3c(C(F)(F)F)cc(=O)oc3c2)c2ccccc2)cc1 returned RecA splice inh -402, FBA Mtb inh 24, GDH-TPI inh 10, Rv3671c protease -1, UGM FP inh -2 and Mtb bLac sens -7.
For O=C(NC(Cc1cccc(F)c1)C(=O)O)C1CCCCC1 (stereo not given) the results were FBA Mtb inh -1, GDH-TPI inh 6, Rv3671c protease -1, UGM FP inh 0 and Mtb bLac sens -5.
COc1cc2c(cc1OC)-c1cc(N3CCc4ccccc43)nc(=O)n1CC2 was read as RecA splice inh -4, FBA Mtb inh 19, GDH-TPI inh 43*, Rv3671c protease -10, UGM FP inh 0 and Mtb bLac sens -4.
Cc1cc(=O)oc2cc(OC(C)C(=O)N3CCOCC3)c(Cl)cc12 (stereo not given) was read as FBA Mtb inh 24 and GDH-TPI inh 28.
For CNC(=O)/C(C#N)=C/c1c(N(Cc2ccccc2)Cc2ccccc2)nc2c(C)cccn2c1=O the results were RecA splice inh 31*, FBA Mtb inh 3, GDH-TPI inh 8, Rv3671c protease 1, UGM FP inh 0 and Mtb bLac sens -2.
CN(C)CCNC(=O)c1cccc2ccc(-c3ccc(-c4ccccc4)cc3)nc12 was read as FBA Mtb inh 58* and GDH-TPI inh 10.
`Cn1nc([N+](=O)[O-])nc1Sc1nnc(-c2ccccc2)o1` gave RecA splice inh 32*, FBA Mtb inh -2, GDH-TPI inh 2, Rv3671c protease 0, UGM FP inh -3 and Mtb bLac sens 100.
For CCCc1c(C(=O)N/N=C/C(C)=C/c2ccco2)nnn1-c1nonc1N the results were RecA splice inh -11, FBA Mtb inh 2, GDH-TPI inh 26, Rv3671c protease -10, UGM FP inh -1 and Mtb bLac sens 2.
For Cc1cc(/C=N\NC(=O)c2cccs2)c(C)n1-c1ccc2ncccc2c1 the results were RecA splice inh 6, FBA Mtb inh 0, GDH-TPI inh 37*, Rv3671c protease 5, UGM FP inh 0 and Mtb bLac sens 99.
For Cc1ccccc1NCC(=O)N/N=C/c1c(C)c(C(=O)c2ccc(Cl)cc2)n2ccccc12 the results were RecA splice inh 3, FBA Mtb inh -5, GDH-TPI inh 32*, Rv3671c protease -1, UGM FP inh -1 and Mtb bLac sens -10.
`CN(C)c1ccc(N=Cc2nc(-c3ccccc3)oc2O)cc1` gave RecA splice inh -3, FBA Mtb inh -4, GDH-TPI inh 13, Rv3671c protease 4, UGM FP inh 15* and Mtb bLac sens 33.
`CC1CCCN(CCCNC(=O)c2coc3nc4ccccc4nc23)C1` (stereo not given) gave RecA splice inh -20, FBA Mtb inh 155*, GDH-TPI inh 1, Rv3671c protease -10, UGM FP inh -1 and Mtb bLac sens 7.
CCOC(=O)c1cc2c(=O)n3ccccc3nc2n(CC(C)C)c1=NC(=O)c1ccco1 was read as RecA splice inh -349, FBA Mtb inh 135*, GDH-TPI inh 9, Rv3671c protease -3, UGM FP inh 3 and Mtb bLac sens 2.
For NC(Cc1ccc(O)cc1)C(=O)NN=Cc1ccc(N(CCCl)CCCl)cc1 (stereo not given) the results were FBA Mtb inh 23 and GDH-TPI inh 50*.
Screening COc1ccc(NC(=O)CCCNC(=O)c2ccc(Cl)cc2)cc1S(=O)(=O)N1CCCCC1 returned FBA Mtb inh 2 and GDH-TPI inh 3.
`COc1ccc(/C=C2\N=C(c3ccc(C)cc3)OC2=O)cc1` gave RecA splice inh 0, FBA Mtb inh 0, GDH-TPI inh 7, Rv3671c protease 5, UGM FP inh 1 and Mtb bLac sens 99.
`CCN(CC)c1ccc(C=Nc2cc(C)ccc2C)c(O)c1` gave RecA splice inh -1, FBA Mtb inh -2, GDH-TPI inh 38*, Rv3671c protease -2, UGM FP inh -3 and Mtb bLac sens 7.
For COc1ccc(CCNC(=O)[C@@H](NC(=O)N2CC(=O)Nc3ccccc32)C(C)C)cc1OC the results were RecA splice inh -1, FBA Mtb inh -5, GDH-TPI inh -11, Rv3671c protease 4, UGM FP inh 0 and Mtb bLac sens -3.
